About 2,000 (36%) of roughly 5,500 compounds were called active. Inconclusive results (about 18%) are left out. Some of the results follow. Unmarked numbers belong to inactive results. Rule as the data show it: active = normalized growth mostly below about 0.91 (no sharp cut-off); inconclusive = no clear call, values can overlap the other calls; inactive = mostly above about 0.92.
Test: chemical genetic growth profiling, strain panel (AID 1159580);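 also: tested at 20 µM; growth read once vehicle control cultures reached saturation at 30 °C; 1 = growth at the plate median or of vehicle wells; lower values mean less growth of the strain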
Conditions: S. cerevisiae deletion strains, growth OD
[1] = locus YAL013W, strain DEP1, stronger effect = lower value
[2] = locus YGR078C, strain PAC10, stronger effect = lower value
[3] = locus YNL153C, strain GIM3, stronger effect = lower value
[4] = locus YNL322C, strain KRE1, stronger effect = lower value
[5] = locus YPL055C, strain LGE1, stronger effect = lower value

C/C=C1\C(=O)CC2C3CCC4=CC(=O)CC[C@]4(C)C3CC[C@]12C (stereo partly specified)
normalized growth [1]: 0.978
normalized growth (locus YAL040C, strain CLN3, stronger effect = lower value): 0.975
normalized growth (locus YCL061C, strain MRC1 (second series), stronger effect = lower value): 1
normalized growth (locus YDR363W, strain ESC2, stronger effect = lower value): 0.996
normalized growth (locus YER002W, strain NOP16, stronger effect = lower value): 0.974
normalized growth [2]: 0.924
normalized growth (locus YMR307W, strain GAS1, stronger effect = lower value): 1.01
normalized growth (locus YNL128W, strain TEP1, stronger effect = lower value): 0.938
normalized growth [3]: 0.774 (active)
normalized growth (locus YNL175C, strain NOP13, stronger effect = lower value): 0.956
normalized growth (locus YNL197C, strain WHI3, stronger effect = lower value): 0.978
normalized growth (locus YNL224C, strain SQS1, stronger effect = lower value): 0.99
normalized growth [4]: 1.01
normalized growth (locus YOR083W, strain WHI5 (second series), stronger effect = lower value): 0.743 (active)
normalized growth [5]: 0.992

CC12CCC3C(CCC4=CC(=O)CCC43CO)C1CCC2OC(=O)c1ccccc1 (stereo unspecified)
normalized growth [1]: 0.994
normalized growth (locus YBR229C, strain ROT2, stronger effect = lower value): 1.01
normalized growth (locus YCL061C, strain MRC1, stronger effect = lower value): 0.999
normalized growth (locus YDL101C, strain DUN1, stronger effect = lower value): 1.01
normalized growth (locus YDR150W, strain NUM1, stronger effect = lower value): 0.993
normalized growth (locus YEL061C, strain CIN8, stronger effect = lower value): 1
normalized growth [2]: 1.01
normalized growth (locus YHR030C, strain SLT2, stronger effect = lower value): 0.946
normalized growth (locus YHR087W, strain rtc3, stronger effect = lower value): 1.01
normalized growth (locus YJL187C, strain SWE1, stronger effect = lower value): 1.02
normalized growth (locus YJR043C, strain POL32, stronger effect = lower value): 0.996
normalized growth (locus YJR075W, strain HOC1, stronger effect = lower value): 1.02
normalized growth (locus YLR039C, strain RIC1, stronger effect = lower value): 0.978
normalized growth (locus YLR058C, strain SHM2 (second series), stronger effect = lower value): 1
normalized growth (locus YLR085C, strain ARP6, stronger effect = lower value): 1
normalized growth (locus YLR262C, strain YPT6, stronger effect = lower value): 0.956
normalized growth (locus YML094W, strain GIM5, stronger effect = lower value): 1
normalized growth (locus YMR219W, strain ESC1, stronger effect = lower value): 1.01
normalized growth (locus YMR263W, strain SAP30, stronger effect = lower value): 0.991
normalized growth [3]: 1.01
normalized growth (locus YNL298W, strain CLA4 (second series), stronger effect = lower value): 1.05
normalized growth [4]: 1.02
normalized growth (locus YNR030W, strain Alg12, stronger effect = lower value): 0.986
normalized growth [5]: 1.02
normalized growth (locus YPL241C, strain CIN2, stronger effect = lower value): 1.02
normalized growth (locus YPR135W, strain CTF4, stronger effect = lower value): 0.923

Reference: PubChem BioAssay AID1159580 (chemical genetic matrix, 2015)
